In PubChem BioAssay (NCI):
About 83,000 compounds went through this panel and 20% of them were active in at least one assay; those are over-represented in the sample as a whole.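 A percent growth of 40 corresponds to 60% growth inhibition; 0 means no net growth; -100 means all cells died. Active threshold: below 10.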 Unmarked numbers belong to inactive results. Activity calls are given as the source filed them.

Experiments:
Assay in all cases: NCI-60 one-dose screen, 48 h (100 = growth as untreated, 0 = no growth, -100 = all killed)
Details in all cases: 10 µM
[1] = test system: NCI-H23 lung
[2] = test system: NCI-H226 lung
[3] = test system: NCI-H322M lung
[4] = test system: HOP-62 NSCLC
[5] = test system: NCI-H460 lung
[6] = test system: HOP-92 NSCLC
[7] = test system: NCI-H522 lung
[8] = test system: A549/ATCC NSCLC
[9] = test system: 786-0 renal
[10] = test system: COLO 205 colon
[11] = test system: DU-145 prostate
[12] = test system: K-562 leukemia
[13] = test system: MALME-3M melanoma
[14] = test system: MDA-MB-231 breast
[15] = test system: SF-268 CNS
[16] = test system: SF-295 CNS
[17] = test system: SF-539 CNS
[18] = test system: UACC-257 melanoma
[19] = test system: M14 melanoma
[20] = test system: RXF 393 renal

Row | SMILES | growth [1] | growth [2] | growth [3] | growth [4] | growth [5] | growth [6] | growth [7] | growth [8] | growth [9] | growth [10] | growth [11] | growth [12] | growth [13] | growth [14] | growth [15] | growth [16] | growth [17] | growth [18] | growth [19] | growth [20]
1 | CCOc1ccc(/C=N/NC(=O)Cn2nc(Cc3ccc([N+](=O)[O-])cc3)c3onc(C)c3c2=O)cc1 | 28.8% | -21.1% (active) | 29.4% | -17.3% (active) | -9.53% (active) | -44.6% (active) | 47.6% | -23.6% (active) | -79.7% (active) | 53.7% | -15.2% (active) | 62.5% | -2.13% (active) | -19.9% (active) | -8.68% (active) | 1.32% (active) | -64.5% (active) | 70.3% | 50.9% | 
2 | CSc1nc(-c2cccc(C)c2)c2cc(-c3ccccc3)n(C)c2n1 | 15.8% | 40.7% | 56.2% | 37.4% | 10.8% | -8.91% (active) | -11.8% (active) | 26.8% | 20% | 18.7% | 31.4% | 12% | 20.1% | 33.1% | 25.7% | 17.3% | 14.3% | 40.5% | 21% | 
3 | Cc1ccn2c(C(=O)c3ccc(Br)cc3)cc(-c3cc(-c4ccc(N(C)C)cc4)c(C#N)c(N)n3)c2c1 | 27.6% | 60.5% | 41% | 78.8% | 54.4% | 31.2% | 45.3% | 70.2% | 40.9% | 47.5% | 56.2% | 68.7% | -1.54% (active) | 39.5% | 68% | 68.1% | 24.2% | 79.7% | 57.7% | 
4 | COc1ccc(/C=C/C(=O)c2ccc(N3CCN(C)CC3)cc2)c(C(F)(F)F)c1 | 28.2% | 46.4% | 76.5% | 79.6% | 11.2% | 46.8% | 52.8% | 48.4% | 41.6% | -64.6% (active) | 41.3% | 2.66% (active) | 45.2% | 37.4% | 70.8% | 18.4% | 14.6% | 63.3% | 38.3% | 
5 | O=C(c1ccc(Cl)cc1)C1[C@H](c2ccccc2Br)[C@@H](c2ccccc2)NC12C(=O)Nc1ccccc12 (some centres undefined) | 6.15% (active) | 21.9% | 42.1% | 43.6% | 0.679% (active) | 14% | -3.71% (active) | 20.4% | 16.3% | -42.4% (active) | 17.6% | 3.71% (active) | 39.6% | 8.15% (active) | 27.9% | 12.9% | 13.5% | 33.8% | 17.1% | -12.6% (active)
6 | N#Cc1c(NC(=O)c2ccc(C(O)(C(F)(F)F)C(F)(F)F)cc2)sc2c1CCC(=O)C2 | -81% (active) | -57.2% (active) | 19.1% | -17% (active) | 7.12% (active) | -55.7% (active) | -71.2% (active) | 9.39% (active) | -47.7% (active) | -89.3% (active) | 15.5% | -10.8% (active) | -92.5% (active) | -89.7% (active) | -9.56% (active) | -97% (active) | -96.2% (active) | -61.6% (active) | -68% (active) | -89% (active)
7 | O=c1[nH]c2ccc(Cl)cc2cc1CSc1ccc(Nc2nccc(-c3ccc4ccccc4c3)n2)cc1 | 81.9% | 50.5% | 95.5% | 85.8% | 20.8% | 88.1% | 80.5% | 22.7% | 64.8% | 31.8% | 38.3% | 85.7% | 20% | 55.2% | 68% | 111% | 94.1% | 112% | 88.4% | 
8 | Nc1nc(Nc2ccccc2)nn1Cc1c(Cl)cccc1Cl | 34.1% | 30.4% | 51.8% | 60.6% | 24.8% | -17.4% (active) | 21.1% | 43.1% | 27.8% | 33.2% | 48% | 12.8% | 31.4% | 24.1% | 50% | 46.6% | 37.6% | 69.7% | 35.5% | 
